This is part of a sample that, as a whole, favours compounds with a hit. Of some 83,000 tested, about 20% had one in any assay.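 Interpretation: 100, growth as untreated; towards 0, rising growth inhibition; 0, no net growth; 0 to -100, cell death. Compounds scoring below 10 were considered active.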 Activity calls are given as the source filed them.
What follows are molecules tested on KM12 colon (assay: NCI-60 one-dose screen, 48 h (100 = growth as untreated, 0 = no growth, -100 = all killed)). Conditions: 10 µM.

Compound | growth
Oc1cccc(-c2nc3sccn3c2-c2ccncn2)c1 | 107% (inactive)
CCOC(=O)c1cc(C(=O)c2cc(OC)c(OC)c(OC)c2)n2ccc(-c3cc[n+](CC(=O)c4cc(OC)c(OC)c(OC)c4)cc3)cc12 | 45.3% (inactive)
C[C@H]1[C@H](OC(=O)CCC(=O)O)O[C@@H]2O[C@]3(C)CC[C@H]4[C@H](C)CC[C@@H]1[C@@]24OO3 | 27.1% (inactive)
COc1ccc(C(=O)N/N=C/c2cc(C(F)(F)F)ccc2Cl)cc1 | 101% (inactive)
COc1ccc(-c2cc(-c3ccc(Cl)cc3)nc(SCCCC(=O)NO)n2)cc1OC | 21.7% (inactive)
CCC(=O)OC1CCC2C3CCC(=O)OC3C(C)(CCC(=O)O)CC12C (stereo not given) | 25.7% (inactive)
OCC1OC(n2ccc3c(NO)ncnc32)C(O)C1O (stereo not given) | -26.6% (active)
CC(C)(C)c1ccc(S(=O)(=O)N[C@H]2CC[C@H]3[C@@H]4CCc5cc(O)c([N+](=O)[O-])cc5[C@H]4CC[C@]23C)cc1 | 77.1% (inactive)
COc1cc(-c2nn(-c3cccc(NC(=O)CCNc4ccc(N5CCOCC5)cc4)c3)cc2-c2ccncc2)ccc1Cl | 20.4% (inactive)
COc1cc(-c2nn(-c3cccc(NC(=O)CN4CCOCC4)c3)cc2-c2cccnc2)ccc1Cl | 71.9% (inactive)
O=C(CCCSc1nc(-c2ccccc2)cc(-c2ccc(Cl)cc2)n1)NO | 24.7% (inactive)
CC(C)N(CCOc1cccc(-c2nc3sccn3c2-c2ccnc(S(C)(=O)=O)n2)c1)C(C)C | 87.8% (inactive)
O=C(CCC(C(=O)c1ccccc1)c1ccccc1)c1ccccc1 (stereo not given) | 34.5% (inactive)
COc1ccc(-c2csc(NC(=O)c3ccc(Cc4n[nH]c(=O)c5cccnc45)cc3)n2)cc1 | 98.5% (inactive)
COc1cc(-c2nn(-c3cccc(NC(=O)CCN4CCN(Cc5ccccc5)CC4)c3)cc2-c2ccncc2)ccc1Cl | 9.7% (active)
COc1cc2cc(Oc3ccc(NC(=O)c4cc(C(F)(F)F)cc(C(F)(F)F)c4)cc3)c(C)nc2cc1OC | 37.6% (inactive)
C[C@]12CCC3c4ccc(O)cc4C[C@@H](CCCCCCCCCS(=O)CCCC(F)(F)C(F)(F)F)C3C1CC[C@@H]2O (stereo not given in full) | 80.4% (inactive)
Cc1cc(Cl)ccc1Nc1nc(C(F)(F)F)ccc1C(=O)N/N=C/c1cccc(O)c1 | 41.8% (inactive)
COc1cc(C(=O)/C=C/c2c[nH]c3ccccc23)cc(OC)c1OC | 11.5% (inactive)
CCOC(=O)CC(S(=O)(=O)c1ccccc1)S(=O)(=O)c1ccccc1 | 97.1% (inactive)

Compound | growth
CCNCC(=O)Nc1ccc(C(=O)OCC)cc1 | 95.9% (inactive)
CCCc1cn(CC(=O)Nc2nc3ccccc3s2)nn1 | 109% (inactive)
COc1cc2cc(Oc3ccc(NC(=O)Nc4ccc(Cl)c(C(F)(F)F)c4)cc3)c(C)nc2cc1OC | -16.4% (active)
COc1cc(/C=C2\CCCC3=C2NC(N)=NC3c2cc(OC)c(OC)c(OC)c2)cc(OC)c1OC (stereo not given) | -75.8% (active)
COc1ccc(-c2cc(-c3ccc(Cl)cc3)nc(SCCCCCCC(=O)NO)n2)cc1OC | 69.4% (inactive)
COc1cc2ncnc(NC3CCC(O)CC3)c2cc1OC (stereo not given) | 95.3% (inactive)
COc1cc(C)ccc1Oc1nc(Nc2ccc(N3CCOCC3)cc2)ncc1NC(=O)Nc1cc(C(F)(F)F)cc(C(F)(F)F)c1 | 63.5% (inactive)
CCC(C)[C@H](NC(C)=O)C(=O)N[C@@H](CCCNC(=N)N)C(=O)N[C@@H](CCCCN)C(=O)N[C@@H](CC1CCC(O)CC1)C(=O)NC(C(=O)N[C@@H](CCSC)C(=O)N[C@@H](CCCNC(=N)N)C(=O)N[C@@]1(C)CCC/C=C\CCC[C@@](C)(C(=O)NC(C(=O)N[C@@H](CCC(=O)O)C(=O)N[C@@H](CC(C)C)C(=O)N[C@H](C(=O)N[C@@H](CCC(=O)O)C(N)=O)C(C)C)[C@@H](C)O)NC(=O)[C@H](CCC(N)=O)NC(=O)[C@H](CC(C)C)NC(=O)[C@H](CC(C)C)NC1=O)[C@@H](C)O (stereo not given in full) | 96.9% (inactive)
CN1C(=O)C2(Nc3cc(Cl)ccc3S2)c2cc(Cl)ccc21 (stereo not given) | 99% (inactive)
CC(=O)Nc1ccc2c(c1)C(=O)c1cccc(C(=O)O)c1-2 | 120% (inactive)
O=C(CNc1nnc(-c2cccnc2SCc2ccccc2)s1)Nc1nc(Cl)cc(Cl)n1 | 97.9% (inactive)
CCOC(=O)c1cc(C(=O)c2cc(OC)c(OC)c(OC)c2)n2nc(C)ccc12 | 28% (inactive)
COc1cc(/C=C/c2cc(/C=C/c3ccc(O)c(OC)c3)[nH]c(=O)n2)ccc1O | 29.3% (inactive)
O=C1CSC(=S)N1/N=C/c1ccc(Cl)s1 | 97.5% (inactive)
COc1ccc(-c2onc(N)c2-c2cc(OC)c3c(c2)OCO3)cc1 | 21.8% (inactive)
COc1cc(/C=C/c2cc(/C=C/c3ccc(O)c(OC)c3)n(C(=O)Nc3ccc(C)cc3)n2)ccc1O | -1.13% (active)
COc1cc(NC(=O)Nc2cnc(Nc3ccc(N4CCOCC4)cc3)nc2Oc2cccc(OC)c2)cc(OC)c1 | 53.3% (inactive)
CC(=O)N[C@H](C(=O)N[C@@H](CCCNC(=N)N)C(=O)N[C@@H](CCCCN)C(=O)N[C@@H](CCCNC(=N)N)C(=O)NC(C(=O)N[C@@H](CC(C)C)C(=O)N[C@@H](CCCNC(=N)N)C(=O)N[C@@]1(C)CCC/C=C\CCC[C@@](C)(C(=O)N[C@@H](CCCNC(=N)N)C(=O)N[C@@H](CCC(=O)O)C(=O)N[C@@H](CC(C)C)C(=O)N[C@H](C(=O)N[C@@H](CCC(=O)O)C(N)=O)C(C)C)NC(=O)[C@H](CCC(N)=O)NC(=O)[C@H](CC(C)C)NC(=O)[C@H](CC(C)C)NC1=O)[C@@H](C)O)C(C)C (stereo not given in full) | -40.8% (active)
Oc1ccc(/C=N/N=C2c3ccccc3-c3ccccc32)c(O)c1 | 52.2% (inactive)
C[C@@H](C[C@H](CCO)c1ccccc1)c1ccc2ccccc2c1 | -42.3% (active)

Source: PubChem BioAssay (NCI)
